TRHR PAM: qHTS for Small Molecule Agonists and Allosteric Enhancers of Human TRH Receptor: Primary Screen for Enhancers; 360,000 compounds, 0.66% hits; TRHR cells, fluo-8 calcium fluorescence, EC20 TRH enhancement; Thyrotropin-releasing hormone receptor (Homo sapiens), P34981; AID 493056, 2011; enhancement, % at 2 µM; in the data active = enhancement above about 30%; note: 0% is about no effect
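Enhancer read-out: after compound pinning and an initial kinetic agonist-mode read, an EC20 of TRH (10 nM final) was injected and fluo-8 calcium signal (Ex 480/Em 530) followed at 1 s/cycle for 100 cycles in TRHR-expressing cells.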
TRHR agonist: qHTS for Small Molecule Agonists and Allosteric Enhancers of Human TRH Receptor: Primary Screen for Agonists; 360,000 compounds, 0.18% hits; TRHR cells, calcium flux fluo-8, FDSS agonist mode; activation, % at 2 µM; AID 493084, 2011; Thyrotropin-releasing hormone receptor (Homo sapiens), P34981; in the data active = activation above about 30%; note: 0% is about no effect
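In this calcium-flux screen, cells bearing human TRHR are dye-loaded with fluo-8, baselined for 10 cycles, then exposed to library compounds; positive kinetic calcium responses during the agonist phase mark hits, with TRH as control.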
TRPML1 blocker: qHTS for Inhibitors of the Human Mucolipin Transient Receptor Potential 1 (TRPML1); 390,000 compounds, 0.02% hits; TRPML1-inducible cells, Ca2+ dye fluorescence, FDSS; active compounds read low; inhibition of EC80 agonist-evoked calcium signal; activity change, negative = inhibition, % (test concentration not listed); AID 624415, 2012; Mucolipin-1 (Homo sapiens), Q9GZU1; in the data active = activity change below about -50%; inconclusive = between about -30% and that limit;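 note: stimulus is agonist 54-4 at its EC80 concentration; % is set by controls: 0 for no effect and ±100 for the full control effect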
Target sequence (Q9GZU1 whole entry, looked up): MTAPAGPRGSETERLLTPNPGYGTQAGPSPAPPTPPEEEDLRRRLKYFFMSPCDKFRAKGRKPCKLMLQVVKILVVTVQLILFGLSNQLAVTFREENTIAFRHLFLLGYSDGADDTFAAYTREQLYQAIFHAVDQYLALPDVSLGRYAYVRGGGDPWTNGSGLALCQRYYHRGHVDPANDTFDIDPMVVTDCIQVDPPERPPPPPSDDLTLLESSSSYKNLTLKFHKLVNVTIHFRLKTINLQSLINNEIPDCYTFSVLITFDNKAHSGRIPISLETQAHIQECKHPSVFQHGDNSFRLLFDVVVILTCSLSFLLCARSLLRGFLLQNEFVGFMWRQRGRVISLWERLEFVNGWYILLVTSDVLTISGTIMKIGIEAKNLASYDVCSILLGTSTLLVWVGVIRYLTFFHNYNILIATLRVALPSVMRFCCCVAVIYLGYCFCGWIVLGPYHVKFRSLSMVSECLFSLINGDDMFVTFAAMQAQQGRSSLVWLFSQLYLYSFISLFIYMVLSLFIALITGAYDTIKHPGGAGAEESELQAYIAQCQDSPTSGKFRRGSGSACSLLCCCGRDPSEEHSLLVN
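TRPML1-DL cells, Tet-induced overnight (~16 h, 37 °C) at 1,500 cells/well, were loaded with Ca8 no-wash dye plus quencher for 45-90 min at room temperature. Compounds were pinned during FDSS kinetic reading; agonist 54-4 at EC80 (4 uM final) then added.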
GRP78 ERSR act: qHTS for Inducers of the Endoplasmic Reticulum Stress Response (ERSR) in Human Glioma: qHTS. 420,000 compounds, 0.02% hits. Potency, µM, inactives show at the highest dose activation, actives largely listed as activators. AID 602332, 2012. U87-MG GRP78 promoter luciferase reporter, 16 h; active = well fitted activation curve with a large enough effect; inconclusive = small, poorly fitted or top-dose-only effect; inactive = no such curve, though single readings can be large or run the other way; note: potency is the fitted concentration of half-maximal effect; series mostly up to about 76 µM; % of control where 0% means no effect; nearly all actives have a fitted effect of over 35% in size
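Stably transfected U87-MG human glioma cells carrying a GRP78-based luminescent sensor were seeded at 1000 cells/well, pin-dosed with compounds and incubated 16 h. Luciferase reagent was then added, and end-point luminescence was read after 10 min at room temperature.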
TRPML1 agonist: qHTS for Agonists of the Human Mucolipin Transient Receptor Potential 1 (TRPML1). 410,000 compounds, 0.12% hits. activation, % (no concentration beside the values). AID 624414, 2012. TRPML1-expressing cells, Ca2+ dye fluorescence, FDSS; in the data active = activation above about 50%; inconclusive = mostly about 30% to 49%; note: 0% is about no effect
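Calcium fluorescence on an FDSS kinetic reader gave the read-out. Tet-induced TRPML1-DL cells were plated overnight, dye-loaded (Ca8 with quencher, 45-90 min, room temperature, dark), then read 110 s after compound addition, and again 110 s after 4uM final 54-4 (EC80).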
Starred values were filed as active, the others as inactive; u = inconclusive; x = no result given; ! = not confirmed by another sample. This is a sample that favours compounds with a hit; in the whole collection about 0.8% have one here.

SMILES | TRHR PAM | TRHR agonist | TRPML1 blocker | GRP78 ERSR act | TRPML1 agonist
Cc1ccc(NC(=O)CN(C)C(=O)Cn2c(=O)oc3ccccc32)cc1 | 31* | 2 | 9 | 2% | 0
COc1ccccc1C(=O)N[C@@H]1c2ccccc2C2(CCN(Cc3nccs3)CC2)[C@H]1OC | x | x | x | -4% | x
O=C1C=C(c2ccccc2)C(=O)N1Nc1ccccc1 | 33* | 4 | 6 | -14% | 7
O=C(O)c1ccc(Cl)c(NCc2cccs2)c1 | 32* | 0 | 3 | -4% | 0
O=C(CSc1nc(O)c(Cc2ccccc2)c(=O)[nH]1)Nc1ccccc1 | 1 | 1 | -21 | 2% | 1
COc1ccc(N)c2c1C(=O)c1ccccc1C2=O | 5 | -1 | -8 | 0% | 1
COc1ccccc1NC(=S)NCc1ccccc1Cl | 37* | 0 | 7 | -5% | -1
COCc1c(C(=O)N2CCC(c3ccccc3)CC2)cnn1-c1nccc(-c2cc(C)sc2C)n1 | x | x | x | -11% | x
COc1ccc(OC)c2c1C(=O)c1ccccc1C2=O | -4 | 35* | -13 | -2% | 11
COc1ccc(C(=O)NC2(C(F)(F)F)C(=O)NC(C)=C2C#N)cc1 (configuration not stated) | 41* | 0 | 8 | 0% | 3
CC(C)[C@H](NC(=O)N1CCn2c1nc1ccccc12)C(=O)N[C@H](Cc1ccccc1)C(=O)O | -1 | 0 | x | -3% | x
Cc1cc(=O)n(Cc2ccccc2)c2c1c(C)nn2C | 12 | 0 | 30 | -2% | 4
Cc1ccccc1-c1ccc(CN2CCc3nnc(C(NS(C)(=O)=O)C(C)C)n3CC2)cc1 (configuration not stated) | x | x | x | -3% | x
COc1ccc(N2CCN(C(c3ccccc3)c3nnnn3C(C)C)CC2)cc1 (configuration not stated) | x | x | x | -1% | 61*
Cc1ccc(NC(=O)CCCN2C(=O)C(c3ccccc3)Oc3cccnc32)c(C)c1 (configuration not stated) | x | x | -8 | -1% | 0
COc1ccccc1CN1CCCC(C(=O)N2CCCCC2)C1 (configuration not stated) | 39* | 1 | 4 | -1% | 0
Cc1ccc2[nH]c(=O)c(CN(Cc3nnnn3Cc3ccccc3)C3CCCC3)cc2c1 | 33* | 0 | -1 | -2% | 1
CCN1CCCC1CNC(=O)c1ccc(CS(=O)(=O)c2ccccc2C)o1 (configuration not stated) | 31* | 0 | 48 | -2% | 0
N#Cc1ccc(COc2ccc(CCO)cc2-n2nc3ccccc3n2)cc1 | 16 | -1 | -4 | -7% | -1
O=C(Nc1ccc(Br)cc1)c1ccco1 | 0 | -1 | -9 | 7% | 0
CCC(=O)NC(c1ccc(Br)o1)c1cc(Cl)c2cccnc2c1O (configuration not stated) | 4 | 30* | x | x | x
Cc1ncc2c(c1CNS(=O)(=O)N(C)C)CCN(C(=O)c1[nH]c3ccc(Cl)cc3c1C)C2 | x | x | x | -4% | x
O=C(Nc1cccc(Cl)c1N1CCOCC1)c1cc([N+](=O)[O-])ccc1N1CCOCC1 | 8 | -2 | 9 | -5% | 0
O=C(NCCN1Cc2ccccc2OC(c2ccccc2F)C1)c1ccco1 (configuration not stated) | x | x | x | 3% | x
C/C(=C\COc1ccc2ccc(=O)oc2c1)CC[C@@H](O)C(C)(C)O | 1 | 0 | 4 | 0% | -1
SMILES | TRHR PAM | TRHR agonist | TRPML1 blocker | GRP78 ERSR act | TRPML1 agonist
COc1ccc(CN2C[C@H](Sc3nc4ccccc4[nH]3)C[C@H]2C(=O)N2CCCN(C)CC2)cc1C | x | x | x | -3% | x
Cc1c2cc(O)c(=O)cc-2oc2cc(O)c(O)cc12 | 6 | 3 | 95 | 12% | 24
COc1ccc(NC(=S)N2CCN(Cc3ccccc3)CC2)cc1 | 33* | 0 | 3 | 5% | -1
CC1CC(C)(C)N(C(=O)CN2C(=O)c3ccccc3C2=O)c2ccccc21 (configuration not stated) | -10 | 18 | -15 | -2% | 94*
CSc1nc2c(c(=O)[nH]c(=O)n2C)n1Cc1ccccc1 | 31* | 0 | -12 | -6% | 0
Cc1ccc(S(=O)(=O)N(C)CC(=O)N2CCCCCC2)cc1 | 33* | 0 | x | -3% | x
COc1ccc(C(=O)Nc2ccccc2C(=O)NCCCn2ccnc2)cc1 | 27 | 0 | -6 | 2% | 0
CC(=O)Nc1ccc(S(=O)(=O)Nc2ccccc2N2CCOCC2)cc1 | 34* | 0 | -4 | -3% | 1
Cc1ccc(OCC(=O)c2cc(C)n(Cc3cccs3)c2C)c([N+](=O)[O-])n1 | 39* | 0 | -12 | -8% | 0
COC(=O)[C@@H]1CCCN1C(=O)c1cc(NC(=O)c2ccccc2)cc2ncn(C3CCCC3)c12 | x | x | x | -3% | x
O=C([C@@H]1C[C@@H](Sc2nc3ccccc3[nH]2)CN1CC1CCCCC1)N1CCOCC1 | x | x | x | -3% | x
C=CCN1C(=O)/C(=C2/Sc3ccccc3N2CC)SC1=S | -1 | 0 | 9 | -4% | 0
Fc1ccc2c(c1)C(c1ccc(N3CCOCC3)cc1)=NNC(c1cccs1)=N2 | -2 | 0 | -9 | 0% | -1
CCOC(=O)Cc1csc(SCC(=O)NC2CCCCC2)n1 | 10 | 0 | 8 | 9% | 0
S=C(Nc1ccccc1)NC1CCN(Cc2ccccc2)CC1 | -2 | 2 | 2 | 3% | 2
COc1ccc(C(=O)NCc2nc(-c3ccccc3NC(=O)c3cc(C)oc3C)oc2C)cc1F | x | x | x | -2% | x
CCCn1c(SCC(=O)NC2CCCC2)nnc1C(C)C | 2 | 0 | 0 | -7% | -1
Cc1ccc(C)c(CN2CCc3nnc(CNC(=O)c4cc(C)oc4C)n3CC2)c1 | x | x | x | -4% | x
COc1ccc2oc(=O)c(-c3nc(-c4cc(OC)c(OC)c(OC)c4)no3)cc2c1 | 31* | 0 | -11 | -3% | 0
C/C(CC(=O)NC1CCCC1)=N\NC(=O)c1ccc([N+](=O)[O-])c(Cl)c1 | 38* | 0 | -20 | -4% | 1
CCC1CN(CCC(=O)N2CCN(c3ncccn3)CC2)Cc2cc(OC)ccc2O1 (configuration not stated) | x | x | x | -5% | x
c1ccc(-n2c(Sc3cnccn3)nnc2-c2cccs2)cc1 | 31* | -1 | -19 | 1% | 2
Cc1ccc2cc(CN(Cc3cccs3)Cc3nnnn3C(C)(C)C)c3nnnn3c2c1 | 32* | 0 | x | x | x
